# Measured values: PubChem BioAssay (EPA / NIEHS)
# Values joined by “and” are separate entries in the source; they are usually repeats but may differ in a detail not shown here. Equal entries are not always repeated. Records with an inconclusive call do not appear. Active and inactive are the calls of the source. How the source made its calls: active means hit-call score of the fitted dose curve at least 0.9, where 1 is the maximum; inconclusive means response in the unintended direction; inactive means score below 0.9.
# What was measured:
# [1] = target: Retinoic acid receptor alpha (Homo sapiens) (UniProt P10276); test: ATG_RARa_TRANS: Attagene TRANS-FACTORIAL HepG2 Assay for human Retinoic Acid Receptor alpha (RARa) (AID 2283005)
# Summary of the method: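 Reporter transcripts, measured by RT-PCR with fluorescent labeling and capillary electrophoresis after 24 h dosing, reflect activity of an exogenous human RARa–GAL4 fusion in transiently transfected HepG2. Fitted for increase relative to DMSO.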
# [2] = target: Peroxisome proliferator-activated receptor gamma (Homo sapiens) (UniProt P37231); test: ATG_PPARg_TRANS: Attagene TRANS-FACTORIAL HepG2 Assay for human Peroxisome Proliferator-activated Receptor-gamma (PPARg) (AID 2283007)
# Summary of the method: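 HepG2 cells transiently transfected with multiplexed GAL4-UAS reporter units and exogenous chimeric NR-Gal4 proteins; reporter mRNA quantified after 24 h compound exposure by RT-PCR, fluorescent labelling, HpaI digestion and capillary electrophoresis; gain-of-signal fitted versus DMSO baseline.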
# [3] = target: human RAR-related Orphan Receptor gamma (RORg), RORC (gene 6097) (UniProt P51449); test: ATG_RORg_TRANS: Attagene TRANS-FACTORIAL HepG2 Assay for human RAR-related Orphan Receptor gamma (RORg) (AID 2283011)
# Summary of the method: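 Transient MRTU transfection of HepG2 (TRANS format, exogenous NR-Gal4 chimera). 24 h dosing. Total RNA → oligo(dT) RT → PCR → 6-FAM labelling → HpaI cut → CE. Gain vs DMSO.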
# [4] = target: human Vitamin D Receptor (VDR), VDR (gene 7421) (UniProt P11473); test: ATG_VDR_TRANS: Attagene TRANS-FACTORIAL HepG2 Assay for human Vitamin D Receptor (VDR) (AID 2283022)
# Summary of the method: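 RT-PCR/capillary electrophoresis read-out of reporter mRNA induction in transiently transfected HepG2; 24 h dosing; chimeric NR-Gal4 (TRANS format); gain-of-signal fit against DMSO baseline.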
# [5] = target: Retinoic acid receptor RXR-alpha (Homo sapiens) (UniProt P19793); test: ATG_RXRa_TRANS: Attagene TRANS-FACTORIAL HepG2 Assay for human Retinoid X Receptor alpha (RXRa) (AID 2283012)
# Summary of the method: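 Cells (HepG2) carried transiently transfected GAL4-responsive reporter units. Following a 24 h chemical incubation, reporter mRNA induction was read via RT-PCR fragment analysis; DMSO served as negative control and baseline.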
# [6] = target: Nuclear receptor subfamily 1 group I member 2 (Homo sapiens) (UniProt O75469); test: ATG_PXR_TRANS: Attagene TRANS-FACTORIAL HepG2 Assay for human Pregnane X Receptor (PXR) (AID 2283008)
# Summary of the method: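 HepG2 cells transiently transfected with multiple reporter units, here a PXR-GAL4 chimera driving a GAL4-UAS reporter; 24 h compound exposure. Reporter mRNA measured by RT-PCR, FAM labelling and capillary electrophoresis; gain of signal fitted against DMSO baseline.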
# [7] = target: human Thyroid Receptor alpha (THRa1), THRA (gene 7067) (UniProt P10827); test: ATG_THRa1_TRANS: Attagene TRANS-FACTORIAL HepG2 Assay for human Thyroid Receptor alpha (THRa1) (AID 2283014)
# Summary of the method: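 Transient HepG2 transfection, NR-Gal4 chimera driving GAL4-UAS reporters; 24 h compound exposure; total RNA, oligo(dT) RT, PCR, fluorescent primer extension, capillary electrophoresis. Upward direction vs DMSO control.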
# [8] = target: human Retinoic Acid Receptor gamma (RARg), RARG (gene 5916) (UniProt P13631); test: ATG_RARg_TRANS: Attagene TRANS-FACTORIAL HepG2 Assay for human Retinoic Acid Receptor gamma (RARg) (AID 2283009)
# Summary of the method: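 HepG2, RARg-GAL4 TRANS system, 24 h exposure; reporter mRNA by RT-PCR + CE fluorescence; increase over DMSO.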
# [9] = target: human Retinoid X Receptor beta (RXRb), RXRB (gene 6257) (UniProt P28702); test: ATG_RXRb_TRANS: Attagene TRANS-FACTORIAL HepG2 Assay for human Retinoid X Receptor beta (RXRb) (AID 2283013)
# Summary of the method: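 Multiplexed TRANS reporter assay in HepG2; 24 h dosing; reporter mRNA by RT-PCR/CE fluorescence; gain-of-signal relative to DMSO.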
# [10] = target: human RAR-related Orphan Receptor beta (RORb), RORB (gene 6096) (UniProt Q92753); test: ATG_RORb_TRANS: Attagene TRANS-FACTORIAL HepG2 Assay for human RAR-related Orphan Receptor beta (RORb) (AID 2283010)
# Summary of the method: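 In this TRANS-format test, human HepG2 cells express chimeric NR-Gal4 fusion proteins driving GAL4-UAS reporters. After 24 h dosing, reporter transcripts are measured by fluorescent RT-PCR/capillary electrophoresis, with DMSO as negative control.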
# Sequence of human Thyroid Receptor alpha (THRa1), THRA (gene 7067) (P10827 whole entry, looked up, the tested form may be a part): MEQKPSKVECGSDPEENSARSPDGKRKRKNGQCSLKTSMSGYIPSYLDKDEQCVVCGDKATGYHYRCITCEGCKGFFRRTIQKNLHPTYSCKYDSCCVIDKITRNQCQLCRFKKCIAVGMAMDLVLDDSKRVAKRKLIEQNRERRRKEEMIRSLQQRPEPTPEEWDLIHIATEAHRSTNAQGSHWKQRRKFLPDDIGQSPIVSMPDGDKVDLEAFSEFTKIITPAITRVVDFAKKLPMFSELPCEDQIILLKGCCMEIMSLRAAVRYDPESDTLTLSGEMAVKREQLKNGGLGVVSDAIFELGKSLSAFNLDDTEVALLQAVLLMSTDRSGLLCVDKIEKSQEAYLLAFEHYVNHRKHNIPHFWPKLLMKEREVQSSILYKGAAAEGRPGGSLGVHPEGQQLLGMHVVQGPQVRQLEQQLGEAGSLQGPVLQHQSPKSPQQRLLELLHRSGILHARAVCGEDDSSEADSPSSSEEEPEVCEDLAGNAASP
# Sequence of Retinoic acid receptor RXR-alpha (Homo sapiens) (P19793 whole entry, looked up, the tested form may be a part): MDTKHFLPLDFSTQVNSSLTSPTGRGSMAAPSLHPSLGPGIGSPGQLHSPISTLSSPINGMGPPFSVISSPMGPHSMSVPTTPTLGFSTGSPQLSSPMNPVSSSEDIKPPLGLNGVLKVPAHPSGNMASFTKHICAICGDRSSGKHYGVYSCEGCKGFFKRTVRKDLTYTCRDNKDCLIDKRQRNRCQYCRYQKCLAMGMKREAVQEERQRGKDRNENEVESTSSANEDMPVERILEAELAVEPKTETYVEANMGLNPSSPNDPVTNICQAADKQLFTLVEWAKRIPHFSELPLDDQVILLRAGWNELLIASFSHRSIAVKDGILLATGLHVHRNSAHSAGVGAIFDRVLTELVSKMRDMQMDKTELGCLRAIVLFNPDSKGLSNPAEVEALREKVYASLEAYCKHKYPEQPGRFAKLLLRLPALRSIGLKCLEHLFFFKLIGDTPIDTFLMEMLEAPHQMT
# Sequence of human Vitamin D Receptor (VDR), VDR (gene 7421) (P11473 whole entry, looked up, the tested form may be a part): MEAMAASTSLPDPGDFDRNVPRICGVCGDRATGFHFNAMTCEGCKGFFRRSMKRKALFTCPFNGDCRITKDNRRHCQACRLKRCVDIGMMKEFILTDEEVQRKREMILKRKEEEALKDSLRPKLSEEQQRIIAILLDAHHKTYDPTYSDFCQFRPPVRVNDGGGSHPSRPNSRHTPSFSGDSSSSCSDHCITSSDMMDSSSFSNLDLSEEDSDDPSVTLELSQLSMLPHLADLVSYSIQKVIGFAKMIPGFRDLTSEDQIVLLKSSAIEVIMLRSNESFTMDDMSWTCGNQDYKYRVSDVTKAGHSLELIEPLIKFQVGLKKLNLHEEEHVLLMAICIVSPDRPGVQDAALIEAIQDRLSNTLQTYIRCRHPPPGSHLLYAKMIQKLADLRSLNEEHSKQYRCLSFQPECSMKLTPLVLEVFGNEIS
# Sequence of human Retinoic Acid Receptor gamma (RARg), RARG (gene 5916) (P13631 whole entry, looked up, the tested form may be a part): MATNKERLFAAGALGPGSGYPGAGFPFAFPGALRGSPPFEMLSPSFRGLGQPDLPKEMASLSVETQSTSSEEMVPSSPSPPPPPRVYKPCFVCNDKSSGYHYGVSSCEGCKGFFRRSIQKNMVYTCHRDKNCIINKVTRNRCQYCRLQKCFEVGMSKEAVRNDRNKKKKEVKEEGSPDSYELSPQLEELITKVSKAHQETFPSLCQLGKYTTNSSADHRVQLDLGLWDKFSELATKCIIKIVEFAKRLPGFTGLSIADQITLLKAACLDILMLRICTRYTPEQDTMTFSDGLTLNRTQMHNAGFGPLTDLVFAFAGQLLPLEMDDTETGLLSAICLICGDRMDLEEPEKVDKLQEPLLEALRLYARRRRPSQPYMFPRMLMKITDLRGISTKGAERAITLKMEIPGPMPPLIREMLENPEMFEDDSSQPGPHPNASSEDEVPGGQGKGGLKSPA
# Sequence of human RAR-related Orphan Receptor gamma (RORg), RORC (gene 6097) (P51449 whole entry, looked up, the tested form may be a part): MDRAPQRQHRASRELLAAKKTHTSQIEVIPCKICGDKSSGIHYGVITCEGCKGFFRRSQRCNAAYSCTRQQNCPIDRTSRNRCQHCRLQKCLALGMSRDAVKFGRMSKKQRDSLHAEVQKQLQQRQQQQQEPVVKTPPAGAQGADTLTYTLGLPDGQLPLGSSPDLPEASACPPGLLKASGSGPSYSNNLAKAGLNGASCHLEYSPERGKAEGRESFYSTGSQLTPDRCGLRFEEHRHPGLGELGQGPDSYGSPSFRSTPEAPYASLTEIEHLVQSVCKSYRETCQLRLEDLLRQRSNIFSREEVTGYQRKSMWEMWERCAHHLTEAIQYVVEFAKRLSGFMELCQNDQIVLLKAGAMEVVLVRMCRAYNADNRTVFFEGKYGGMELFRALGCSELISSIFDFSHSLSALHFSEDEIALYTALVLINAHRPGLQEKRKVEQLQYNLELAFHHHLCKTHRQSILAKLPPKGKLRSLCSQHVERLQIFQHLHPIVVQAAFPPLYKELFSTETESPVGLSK
# Sequence of human Retinoid X Receptor beta (RXRb), RXRB (gene 6257) (P28702 whole entry, looked up): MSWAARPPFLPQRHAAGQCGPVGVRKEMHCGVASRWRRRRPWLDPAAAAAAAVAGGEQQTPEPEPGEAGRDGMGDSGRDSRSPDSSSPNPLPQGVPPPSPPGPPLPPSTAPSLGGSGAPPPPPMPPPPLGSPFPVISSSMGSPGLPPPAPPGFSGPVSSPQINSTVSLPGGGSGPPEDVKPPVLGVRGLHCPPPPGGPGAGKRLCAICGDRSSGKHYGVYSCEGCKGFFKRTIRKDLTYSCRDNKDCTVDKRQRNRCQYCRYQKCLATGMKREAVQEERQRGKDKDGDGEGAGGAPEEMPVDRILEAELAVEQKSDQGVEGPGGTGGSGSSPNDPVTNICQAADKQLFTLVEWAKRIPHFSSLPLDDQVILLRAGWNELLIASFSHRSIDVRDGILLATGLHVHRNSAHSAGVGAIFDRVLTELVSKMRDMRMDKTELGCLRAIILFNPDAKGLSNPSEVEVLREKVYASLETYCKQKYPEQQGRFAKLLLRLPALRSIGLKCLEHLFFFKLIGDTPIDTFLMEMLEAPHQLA
# Sequence of human RAR-related Orphan Receptor beta (RORb), RORB (gene 6096) (Q92753 whole entry, looked up, the tested form may be a part): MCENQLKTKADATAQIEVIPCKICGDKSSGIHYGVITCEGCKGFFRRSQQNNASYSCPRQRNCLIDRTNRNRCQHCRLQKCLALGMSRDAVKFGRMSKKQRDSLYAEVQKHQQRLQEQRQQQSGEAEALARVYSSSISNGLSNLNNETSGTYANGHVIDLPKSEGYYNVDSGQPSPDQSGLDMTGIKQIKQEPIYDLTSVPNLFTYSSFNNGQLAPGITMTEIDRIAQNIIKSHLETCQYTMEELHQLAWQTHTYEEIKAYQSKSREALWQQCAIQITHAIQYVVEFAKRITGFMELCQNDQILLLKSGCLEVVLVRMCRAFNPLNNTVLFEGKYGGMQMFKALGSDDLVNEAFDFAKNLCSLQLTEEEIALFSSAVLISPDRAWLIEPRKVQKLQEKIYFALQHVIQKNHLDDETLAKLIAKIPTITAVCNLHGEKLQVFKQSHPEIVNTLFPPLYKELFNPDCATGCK
# Sequence of Peroxisome proliferator-activated receptor gamma (Homo sapiens) (P37231 whole entry, looked up, the tested form may be a part): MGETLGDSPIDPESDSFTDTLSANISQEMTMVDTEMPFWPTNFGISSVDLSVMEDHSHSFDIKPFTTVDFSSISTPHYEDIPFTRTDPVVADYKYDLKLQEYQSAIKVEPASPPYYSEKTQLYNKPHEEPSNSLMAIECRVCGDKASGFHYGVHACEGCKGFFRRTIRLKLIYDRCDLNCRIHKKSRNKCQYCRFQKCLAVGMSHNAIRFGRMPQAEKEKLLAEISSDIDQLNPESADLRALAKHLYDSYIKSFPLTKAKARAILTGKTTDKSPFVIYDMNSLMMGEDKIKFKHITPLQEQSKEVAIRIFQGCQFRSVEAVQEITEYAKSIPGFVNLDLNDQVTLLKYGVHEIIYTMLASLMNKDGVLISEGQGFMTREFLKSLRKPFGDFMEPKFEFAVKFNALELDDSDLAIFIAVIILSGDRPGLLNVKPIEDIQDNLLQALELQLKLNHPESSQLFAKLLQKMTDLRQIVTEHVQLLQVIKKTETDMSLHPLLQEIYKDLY
# Sequence of Nuclear receptor subfamily 1 group I member 2 (Homo sapiens) (O75469 whole entry, looked up, the tested form may be a part): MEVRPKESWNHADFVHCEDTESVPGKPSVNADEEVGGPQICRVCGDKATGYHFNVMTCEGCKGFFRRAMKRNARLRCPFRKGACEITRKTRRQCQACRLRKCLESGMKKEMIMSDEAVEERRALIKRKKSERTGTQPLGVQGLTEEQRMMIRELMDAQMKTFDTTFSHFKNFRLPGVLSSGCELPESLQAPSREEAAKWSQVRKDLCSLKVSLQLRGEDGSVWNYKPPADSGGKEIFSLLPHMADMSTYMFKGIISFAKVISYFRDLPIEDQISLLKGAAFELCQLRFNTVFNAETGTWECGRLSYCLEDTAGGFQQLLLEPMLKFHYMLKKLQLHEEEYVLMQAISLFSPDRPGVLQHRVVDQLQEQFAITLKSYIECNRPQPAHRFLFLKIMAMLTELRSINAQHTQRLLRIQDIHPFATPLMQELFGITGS
# Sequence of Retinoic acid receptor alpha (Homo sapiens) (P10276 whole entry, looked up, the tested form may be a part): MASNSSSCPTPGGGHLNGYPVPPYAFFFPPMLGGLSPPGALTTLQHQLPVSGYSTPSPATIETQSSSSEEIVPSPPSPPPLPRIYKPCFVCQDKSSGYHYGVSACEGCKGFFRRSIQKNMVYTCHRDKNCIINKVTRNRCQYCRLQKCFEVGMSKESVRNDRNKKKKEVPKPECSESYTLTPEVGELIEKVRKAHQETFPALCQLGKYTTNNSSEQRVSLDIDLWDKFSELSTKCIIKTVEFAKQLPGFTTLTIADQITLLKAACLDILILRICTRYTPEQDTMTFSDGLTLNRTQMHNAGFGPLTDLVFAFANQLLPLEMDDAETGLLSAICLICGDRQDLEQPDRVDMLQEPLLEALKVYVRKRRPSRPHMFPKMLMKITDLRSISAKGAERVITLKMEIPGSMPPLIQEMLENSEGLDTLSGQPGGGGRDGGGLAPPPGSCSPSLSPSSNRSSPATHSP
structure (smiles),measurement,setting,value
CCO[Si](CCC1CCC2OC2C1)(OCC)OCC (configuration not stated),outcome,[1],inactive
same,outcome,[2],inactive
same,outcome,[3],inactive
same,outcome,[4],inactive
CC(C)CCOCCC(C)C,outcome,[1],inactive
same,outcome,[3],inactive
same,outcome,[5],inactive
same,outcome,[4],inactive
CC(C)c1c(C(=O)Nc2ccccc2)c(-c2ccccc2)c(-c2ccc(F)cc2)n1CC[C@@H](O)C[C@@H](O)CC(=O)O,AC50,[2],20.3 µM (active) and 19.6 µM (active)
same,AC50,[6],9.99 µM (active)
same,outcome,[3],inactive
same,outcome,[4],inactive
O=S(=O)(c1ccc(OCc2ccccc2)cc1)c1ccccc1O,AC50,[2],0.66 µM (active)
same,AC50,[6],3.73 µM (active)
same,outcome,[5],inactive
same,outcome,[4],inactive
Cc1cncc(C)c1,outcome,[2],inactive
same,outcome,[6],inactive
same,outcome,[4],inactive
COC(=O)CC(C(C)=O)C(=O)OC (configuration not stated),outcome,[2],inactive
same,outcome,[6],inactive
same,outcome,[3],inactive
same,outcome,[7],inactive
same,outcome,[4],inactive
CCCCCCc1ccc(N)cc1,outcome,[2],inactive
same,outcome,[6],inactive
same,outcome,[5],inactive
same,outcome,[4],inactive
CCCCCCCCCCCC(=O)NCCCN(C)C,outcome,[6],inactive
same,outcome,[5],inactive
CCN(CC)CC,outcome,[6],inactive
same,outcome,[8],inactive
same,outcome,[3],inactive
same,outcome,[5],inactive
same,outcome,[7],inactive
same,outcome,[4],inactive
CC(C)(C)c1ccc(CCC=O)cc1,outcome,[2],inactive
same,AC50,[6],29.3 µM (active)
same,outcome,[3],inactive
same,outcome,[5],inactive
same,AC50,[9],41.2 µM (active)
same,outcome,[4],inactive
CCCCCCCCC(C)=O,outcome,[6],inactive
same,outcome,[3],inactive
same,outcome,[5],inactive
same,outcome,[4],inactive
O=C1OC(=O)c2cc(-c3ccc4c(c3)C(=O)OC4=O)ccc21,outcome,[6],inactive
same,outcome,[10],inactive
C/C=C/C(=O)C1=C(C)CCCC1(C)C,AC50,[2],64.7 µM (active)
same,AC50,[6],19.8 µM (active)
same,outcome,[3],inactive
same,outcome,[5],inactive
same,outcome,[9],inactive
FC(OC(F)(F)C(F)(F)C(F)(F)F)C(F)(F)F (configuration not stated),outcome,[2],inactive
same,outcome,[10],inactive
same,outcome,[3],inactive
same,outcome,[5],inactive
same,outcome,[4],inactive
CCc1cccc(CC)c1NC(=O)C(=O)O,outcome,[6],inactive
same,outcome,[3],inactive
same,outcome,[7],inactive
same,outcome,[4],inactive
C[C@]12CC[C@@H]3c4ccc(O)cc4CC[C@H]3[C@@H]1CC[C@@H]2OC(=O)CCC1CCCC1,outcome,[6],inactive
same,outcome,[3],inactive
same,outcome,[5],inactive
same,AC50,[9],169 µM (active)
CC(=O)CC(C)C,outcome,[6],inactive
same,outcome,[3],inactive
same,outcome,[5],inactive
same,outcome,[9],inactive
same,outcome,[7],inactive
same,outcome,[4],inactive
FCOC(C(F)(F)F)C(F)(F)F,outcome,[8],inactive
same,outcome,[10],inactive
same,outcome,[5],inactive
same,outcome,[4],inactive
NNC(=O)CCCCC(=O)NN,outcome,[6],inactive
same,outcome,[8],inactive
same,outcome,[10],inactive
same,outcome,[5],inactive
same,outcome,[7],inactive
same,outcome,[4],inactive
O=C1Cc2ccccc2N1c1c(Cl)cccc1Cl,outcome,[2],inactive
same,AC50,[6],0.517 µM (active)
same,outcome,[5],inactive
same,outcome,[7],inactive
same,outcome,[4],inactive
C=CC(=O)OCC(CO)(COCC(COC(=O)C=C)(COC(=O)C=C)COC(=O)C=C)COC(=O)C=C,outcome,[2],inactive
same,outcome,[6],inactive
same,outcome,[3],inactive
same,outcome,[5],inactive
same,outcome,[9],inactive
same,outcome,[4],inactive
c1ccc2c(c1)CCC2,outcome,[8],inactive
same,outcome,[3],inactive
same,outcome,[5],inactive
CCC(=O)C=Cc1ccc(OC)cc1,AC50,[2],24.6 µM (active)
same,outcome,[6],inactive
same,outcome,[5],inactive
same,outcome,[7],inactive
CCCCCCCC(OC)OC,outcome,[2],inactive
same,outcome,[3],inactive
same,outcome,[4],inactive
CCOC(=O)c1nc(C(Cl)(Cl)Cl)n(-c2ccc(Cl)cc2Cl)n1,AC50,[2],40.4 µM (active)
same,AC50,[6],7.68 µM (active)
same,outcome,[5],inactive
same,outcome,[4],inactive
COc1cc([N+](=O)[O-])ccc1N,outcome,[6],inactive
same,outcome,[5],inactive
same,outcome,[7],inactive
same,outcome,[4],inactive
CC(=O)Nc1ccc(S(N)(=O)=O)cc1,outcome,[6],inactive
same,outcome,[8],inactive
same,outcome,[10],inactive
same,outcome,[5],inactive
same,outcome,[9],inactive
same,outcome,[4],inactive
NCc1cccc(CN)c1,outcome,[2],inactive
same,outcome,[6],inactive
same,outcome,[3],inactive
same,outcome,[5],inactive
Nc1cc(Cl)c(-c2cc(Cl)c(N)cc2Cl)cc1Cl,AC50,[2],14.5 µM (active)
same,AC50,[6],4.7 µM (active)
same,outcome,[10],inactive
same,outcome,[5],inactive
same,outcome,[7],inactive
same,outcome,[4],inactive
Brc1ccc(Oc2ccc(Br)cc2Br)cc1,outcome,[2],inactive
same,outcome,[3],inactive
CC(C)(c1ccc(Oc2ccc(N)cc2)cc1)c1ccc(Oc2ccc(N)cc2)cc1,AC50,[2],1.69 µM (active)
same,AC50,[6],2.28 µM (active)
same,outcome,[3],inactive
same,outcome,[5],inactive
same,outcome,[9],inactive
same,outcome,[7],inactive
C=CC(F)(F)C(F)(F)C(F)(F)C(F)(F)F,outcome,[2],inactive
same,outcome,[6],inactive
same,outcome,[5],inactive
same,outcome,[4],inactive
O=C(O)c1cccc(C(=O)O)n1,outcome,[5],inactive
same,outcome,[9],inactive
CCCCCCCCCC=CCC1CC(=O)OC1=O (configuration not stated),outcome,[3],inactive
same,outcome,[4],inactive
C=C(c1ccc(C(=O)O)cc1)c1cc2c(cc1C)C(C)(C)CCC2(C)C,AC50,[2],11.1 µM (active) and 14.2 µM (active)
same,outcome,[6],inactive
same,outcome,[7],inactive
same,outcome,[4],inactive
Cc1ccccc1C(OCCN(C)C)c1ccccc1 (configuration not stated),outcome,[6],inactive
same,outcome,[8],inactive
same,outcome,[5],inactive
same,outcome,[9],inactive
Nc1ccn([C@@H]2O[C@H](CO)[C@@H](O)C2O)c(=O)n1 (some centres not stated),outcome,[3],inactive
same,outcome,[5],inactive
CNNCc1ccc(C(=O)NC(C)C)cc1,outcome,[2],inactive
same,outcome,[6],inactive
same,outcome,[10],inactive
same,outcome,[5],inactive
same,outcome,[7],inactive
same,outcome,[4],inactive
COC(=O)C(F)(F)C(F)(F)C(F)(F)F,outcome,[2],inactive
same,outcome,[5],inactive
same,outcome,[7],inactive
same,outcome,[4],inactive
NC(C(F)(F)F)C(F)(F)F,outcome,[6],inactive
same,outcome,[8],inactive
same,outcome,[7],inactive
same,outcome,[4],inactive
